Measurements reported in PubChem BioAssay (NCI).
The panel holds about 79,000 compounds, 15% with a hit somewhere; the sample as a whole holds those more often. Values without a mark were called inactive. Active and inactive are the calls of the source. Rule as the data show it: active = growth inhibition above about 70%; inactive = the rest.

Columns and labels:
[1] = NCI Yeast Anticancer Drug Screen. Data for the wt2 strain (AID 169); conditions: S. cerevisiae wt2 strain growth inhibition, active compounds read high
Summary of the method: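 The panel's yeast strains carry defined changes in DNA repair or cell cycle genes. Each strain is grown with compound, and growth loss is scored relative to vehicle.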

[2] = NCI Yeast Anticancer Drug Screen. Data for the mlh1 strain (AID 171);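 also: 0% = growth of vehicle-treated control cultures of the same strain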; conditions: S. cerevisiae mlh1 strain growth inhibition, active compounds read high
Summary of the method: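 Inhibition values reflect reduced yeast growth in the presence of compound, referenced to vehicle controls, using a strain chosen for its alteration in DNA repair or cell cycle control.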

[3] = NCI Yeast Anticancer Drug Screen. Data for the sgs1 strain (AID 173);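 also: 0% = growth of vehicle-only control cultures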; conditions: S. cerevisiae sgs1 mutant, active compounds read high
Summary of the method: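 Vehicle-treated cultures served as reference for growth inhibition of a yeast strain altered in DNA damage repair or cell cycle control after compound exposure.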

[4] = NCI Yeast Anticancer Drug Screen. Data for the mlh1 rad18 strain (AID 175); conditions: S. cerevisiae mlh1 rad18 strain growth inhibition, active compounds read high
Summary of the method: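 Inhibition values reflect reduced growth of mutant yeast versus vehicle-treated controls following compound exposure; the mutations affect DNA damage repair.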

[5] = NCI Yeast Anticancer Drug Screen. Data for the rad18 strain (AID 177); conditions: S. cerevisiae rad18 mutant growth inhibition, active compounds read high
Summary of the method: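 Steps: expose repair-mutant yeast to compound; measure growth; express as inhibition relative to vehicle control.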

[6] = NCI Yeast Anticancer Drug Screen. Data for the rad52 strain (AID 147);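 also: 0% = growth of vehicle-treated control cultures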; conditions: S. cerevisiae rad52 mutant growth inhibition, active compounds read high
Summary of the method: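 Inhibition of yeast growth, referenced to vehicle controls, was the measured output for a strain with defective DNA damage repair.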

[7] = NCI Yeast Anticancer Drug Screen. Data for the wt1 strain (AID 149);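 also: 0% = growth of vehicle-treated wt1 cultures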; conditions: S. cerevisiae wt1 strain (SPY 50644) growth inhibition, active compounds read high
Summary of the method: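 Each compound is tested on wt1 yeast and the loss of growth versus vehicle gives the inhibition value.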

[8] = NCI Yeast Anticancer Drug Screen. Data for the rad50EPP+ strain (AID 151);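 also: 0% = growth of vehicle-treated control cultures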; conditions: S. cerevisiae rad50 mutant strain, active compounds read high
Summary of the method: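 Genetically defined yeast (rad50EPP+, DNA damage repair alteration) is grown with compound, and inhibition of growth is expressed relative to vehicle-treated controls.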

[9] = NCI Yeast Anticancer Drug Screen. Data for the mgt1 strain (AID 153); conditions: S. cerevisiae mgt1 mutant growth inhibition, active compounds read high
Summary of the method: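 In the mgt1 strain, test compounds were added and growth inhibition was determined relative to vehicle-treated controls.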

[10] = NCI Yeast Anticancer Drug Screen. Data for the rad50 strain (AID 155);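 also: 0% = growth of vehicle-only cultures of the same strain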; conditions: S. cerevisiae rad50 strain growth inhibition, active compounds read high
Summary of the method: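 Vehicle-treated cultures provide the reference for the growth inhibition reported for compound-exposed, repair-deficient yeast.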

[11] = NCI Yeast Anticancer Drug Screen. Data for the mec2-1 strain (AID 157); conditions: S. cerevisiae mec2-1 strain, active compounds read high
Summary of the method: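 Each compound was tested on mec2-1 yeast, a strain altered in DNA damage repair or cell cycle control. Growth inhibition is reported relative to vehicle.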

[12] = NCI Yeast Anticancer Drug Screen. Data for the rad14 strain (AID 159);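 also: 0% = growth of vehicle-treated control cultures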; conditions: S. cerevisiae rad14 strain growth inhibition, active compounds read high
Summary of the method: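 Inhibition of growth is reported for a repair-deficient yeast mutant following compound treatment, calculated relative to cultures that received vehicle.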

[13] = NCI Yeast Anticancer Drug Screen. Data for the sgs1 mgt1 strain (AID 161);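 also: 0% = growth of cultures given vehicle only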; conditions: S. cerevisiae sgs1 mgt1 strain, active compounds read high
Summary of the method: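 Inhibition of yeast growth, normalised to vehicle-treated controls, is reported for a strain bearing genetic alterations in DNA damage repair.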

[14] = NCI Yeast Anticancer Drug Screen. Data for the CLN2oe strain (AID 163);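 also: 0% = growth of vehicle-only control cultures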; conditions: S. cerevisiae CLN2oe strain, active compounds read high
Summary of the method: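 First, the altered yeast strain was treated with each compound; second, its growth was measured; finally, inhibition was derived by comparison with vehicle controls.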

[15] = NCI Yeast Anticancer Drug Screen. Data for the cln2 rad14 strain (AID 165);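 also: 0% = growth equal to vehicle treated cultures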; conditions: S. cerevisiae cln2 rad14 strain, active compounds read high
Summary of the method: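 Test compounds were added to cln2 rad14 yeast cultures; inhibition of growth was then determined by comparison with vehicle treatment.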

[16] = NCI Yeast Anticancer Drug Screen. Data for the bub3 strain (AID 167); conditions: S. cerevisiae bub3 mutant strain, active compounds read high
Summary of the method: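 Mutant yeast screening strain plus compound; vehicle-treated cultures serve as the 0% inhibition reference.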

[17] = at 5.0 µM (retest, dose inferred, filed as 0.5)
[18] = at 50.0 µM (retest, dose inferred, filed as 5.0)

CN=C(N)N/N=C/c1ccc2c(c1)Cc1ccccc1-2 gave a growth inhibition ([1]; at 1.2 µM) of -44%, a growth inhibition ([1]; at 3.7 µM) of -17% and a growth inhibition ([1]; at 11.0 µM) of -15%. For the same compound, the growth inhibition ([1]; at 33.0 µM) was 34%, the growth inhibition ([1]; at 100.0 µM) was 98% (active) and the growth inhibition ([2]; at 1.2 µM) was -24%. For the same compound, the growth inhibition ([2]; at 3.7 µM) was -18%, the growth inhibition ([2]; at 11.0 µM) was -17% and the growth inhibition ([2]; at 33.0 µM) was -10%. The growth inhibition ([2]; at 100.0 µM) was 91% (active), the growth inhibition ([3]; at 1.2 µM) was 12% and the growth inhibition ([3]; at 3.7 µM) was 35%. The growth inhibition ([3]; at 11.0 µM) was 50%, the growth inhibition ([3]; at 33.0 µM) was 58% and the growth inhibition ([3]; at 100.0 µM) was 93% (active). For the same compound, the growth inhibition [4, 17] was 42%, the growth inhibition [4, 18] was 85% (active) and the growth inhibition ([4]; at 50.0 µM) was 81.2% (active). For the same compound, the growth inhibition ([5]; at 1.2 µM) was -5%, the growth inhibition ([5]; at 3.7 µM) was -15% and the growth inhibition ([5]; at 11.0 µM) was -12%. For the same compound, the growth inhibition ([5]; at 33.0 µM) was 1% and the growth inhibition ([5]; at 100.0 µM) was 90% (active).

For Nc1ccccc1CC(O)C(=O)O (stereo unspecified), the growth inhibition ([6]; at 1.2 µM) was 0%, the growth inhibition ([6]; at 3.7 µM) was 5% and the growth inhibition ([6]; at 11.0 µM) was 14%. For the same compound, the growth inhibition ([6]; at 33.0 µM) was 53%, the growth inhibition ([6]; at 100.0 µM) was 88% (active) and the growth inhibition ([7]; at 1.2 µM) was 2%. For the same compound, the growth inhibition ([7]; at 3.7 µM) was 3%, the growth inhibition ([7]; at 11.0 µM) was 13% and the growth inhibition ([7]; at 33.0 µM) was 42%. For the same compound, the growth inhibition ([7]; at 100.0 µM) was 90% (active), the growth inhibition ([8]; at 1.2 µM) was -2% and the growth inhibition ([8]; at 3.7 µM) was 1%. It also gave a growth inhibition ([8]; at 11.0 µM) of -1%, a growth inhibition ([8]; at 33.0 µM) of 2% and a growth inhibition ([8]; at 100.0 µM) of 4%. For the same compound, the growth inhibition ([9]; at 1.2 µM) was 4%, the growth inhibition ([9]; at 3.7 µM) was -1% and the growth inhibition ([9]; at 11.0 µM) was 14%. For the same compound, the growth inhibition ([9]; at 33.0 µM) was 74% (active), the growth inhibition ([9]; at 100.0 µM) was 95% (active) and the growth inhibition ([10]; at 1.2 µM) was 3%. It also gave a growth inhibition ([10]; at 3.7 µM) of 13%, a growth inhibition [10, 17] of -15% and a growth inhibition ([10]; at 11.0 µM) of 27%. For the same compound, the growth inhibition ([10]; at 33.0 µM) was 85% (active), the growth inhibition [10, 18] was 94% (active) and the growth inhibition ([10]; at 50.0 µM) was 93% (active). For the same compound, the growth inhibition ([10]; at 100.0 µM) was 95% (active), the growth inhibition ([11]; at 1.2 µM) was 0% and the growth inhibition ([11]; at 3.7 µM) was 8%. For the same compound, the growth inhibition [11, 17] was 3%, the growth inhibition ([11]; at 11.0 µM) was 14% and the growth inhibition ([11]; at 33.0 µM) was 30%. The growth inhibition [11, 18] was 74% (active), the growth inhibition ([11]; at 50.0 µM) was 52.1% and the growth inhibition ([11]; at 100.0 µM) was 90% (active). It also gave a growth inhibition ([12]; at 1.2 µM) of -3%, a growth inhibition ([12]; at 3.7 µM) of 6% and a growth inhibition ([12]; at 11.0 µM) of 24%. For the same compound, the growth inhibition ([12]; at 33.0 µM) was 91% (active), the growth inhibition ([12]; at 100.0 µM) was 97% (active) and the growth inhibition [13, 17] was -6%. For the same compound, the growth inhibition [13, 18] was 95% (active), the growth inhibition ([13]; at 50.0 µM) was 94.5% (active) and the growth inhibition ([14]; at 1.2 µM) was 5%. The growth inhibition ([14]; at 3.7 µM) was 9%, the growth inhibition ([14]; at 11.0 µM) was 13% and the growth inhibition ([14]; at 33.0 µM) was 25%. It also gave a growth inhibition ([14]; at 100.0 µM) of 42%, a growth inhibition [15, 17] of -2% and a growth inhibition [15, 18] of 14%. The growth inhibition ([15]; at 50.0 µM) was 13.6%, the growth inhibition ([16]; at 1.2 µM) was 5% and the growth inhibition ([16]; at 3.7 µM) was -14%. For the same compound, the growth inhibition [16, 17] was -17%, the growth inhibition ([16]; at 11.0 µM) was 9% and the growth inhibition ([16]; at 33.0 µM) was 70% (active). The growth inhibition [16, 18] was 90% (active), the growth inhibition ([16]; at 50.0 µM) was 83.8% (active) and the growth inhibition ([16]; at 100.0 µM) was 92% (active). The growth inhibition ([1]; at 1.2 µM) was 2%, the growth inhibition ([1]; at 3.7 µM) was 6% and the growth inhibition ([1]; at 11.0 µM) was 21%. The growth inhibition ([1]; at 33.0 µM) was 90% (active), the growth inhibition ([1]; at 100.0 µM) was 95% (active) and the growth inhibition ([2]; at 1.2 µM) was 2%. For the same compound, the growth inhibition ([2]; at 3.7 µM) was 4%, the growth inhibition ([2]; at 11.0 µM) was 29% and the growth inhibition ([2]; at 33.0 µM) was 92% (active). The growth inhibition ([2]; at 100.0 µM) was 97% (active), the growth inhibition ([3]; at 1.2 µM) was -1% and the growth inhibition ([3]; at 3.7 µM) was 1%. The growth inhibition ([3]; at 11.0 µM) was 14%, the growth inhibition ([3]; at 33.0 µM) was 83% (active) and the growth inhibition ([3]; at 100.0 µM) was 95% (active). For the same compound, the growth inhibition [4, 17] was 0%, the growth inhibition [4, 18] was 94% (active) and the growth inhibition ([4]; at 50.0 µM) was 92.7% (active). It also gave a growth inhibition ([5]; at 1.2 µM) of 1%, a growth inhibition ([5]; at 3.7 µM) of 4% and a growth inhibition ([5]; at 11.0 µM) of 10%. The growth inhibition ([5]; at 33.0 µM) was 60% and the growth inhibition ([5]; at 100.0 µM) was 90% (active).
